Screening data from PubChem BioAssay.
Compounds with a hit are over-represented: about 2.8% of the library has one in this group of screens.
ATXN2 expr inh: Primary qHTS for Inhibitors of ATXN expression | HEK-293 ATXN2-luciferase reporter, luminescence, 24 h | Potency, µM (titrated, usually from 57 µM), most hits filed as inhibitors | 360,000 compounds, 0.72% hits | AID 1745845, 2022; further: nearly all actives have a fitted effect of over 55% in size
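qHTS (up to 57 uM final) was run with 24 h compound exposure of reporter cells at 37 °C. Each well was multiplexed: SteadyGlo luminescence measured ATXN2-luciferase expression after a fluorogenic Gly-Phe-AFC viability readout (25 uM final).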
HTT ATP protect: qHTS Multiplex Assay to Identify Dual Action Probes in a Cell Model of Huntington: Cytoprotection (ATP); PC12 HTT-Q103 induced, cytoprotection, ATP luminescence, 40 h; Potency, µM (series often up to 56.4 µM), hits mostly activators; 230,000 compounds, 0.14% hits; further: nearly all actives have a fitted effect of over 45% in size
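Compounds added alongside 100 nM tebufenozide, which induces toxic Q103 huntingtin exon 1-GFP in stable PC12 cells; surviving cells quantified by luminescent ATP measurement. Medium: phenol red-free DMEM, 5% equine and 5% calf serum.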
TGFb SMAD3 inh: qHTS for Inhibitors of TGF-b | HepG2 CAGA-GFP TGF-b/SMAD3 reporter, GFP fluorescence, 18 h; TGF-beta stimulated, 500 pg/mL final | Potency, µM (titrated, usually from 46.1 µM), most hits filed as inhibitors | 410,000 compounds, 1.2% hits; further: nearly all actives have a fitted effect of over 65% in size
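Inhibition was scored as loss of TGF-beta-induced (500 pg/mL final, 18 hours, 37 degrees C) GFP in HEPG2 cells carrying a CAGA-GFP reporter, in DMEM with 1% FBS. Well GFP was summed per cell; Activity was normalised to unstimulated and stimulated DMSO wells, then concentration-response fitting.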
HepG2 tox-1: qHTS for Inhibitors of TGF-b: Cytotox Counterscreen; AID 588856, 2011; Potency, µM (titrated, usually from 46.1 µM), hits mostly cytotoxic; 410,000 compounds, 0.76% hits; HepG2 CAGA-GFP viability, ATP luminescence, 18 h
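HepG2 CAGA-GFP cells (1000/well, DMEM with 1% FBS) received compound, then TGF-beta at 500 pg/mL final, and were incubated 18 hours at 37 degrees C. Viability was read by CellTiter-Glo luminescence. Media-only wells were set as complete cell-killing and DMSO as no toxicity.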
HttQ103 aggreg: qHTS Multiplex Assay to Identify Dual Action Probes in a Cell Model of Huntington: Aggregate Formation (GFP). PC12 HttQ103-GFP aggregates, Acumen cytometry, 40 h. Potency, µM (top dose mostly 46.1 µM), usual class: inhibitors. 220,000 compounds, 1.1% hits. AID 1688, 2009; further: nearly all actives have a fitted effect of over 60% in size
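Aggregates are detected as GFP objects 1–25 µm with signal 6 STDEV over background in lysates of induced PC12 cells. These carry Huntingtin exon 1 with 103 glutamines fused to GFP under an ecdysone promoter; compounds titrated.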
ATXN viability: Viability Counterscreen for Primary qHTS for Inhibitors of ATXN expression; S2 cells (HEK-293 line with an ATXN2-luciferase reporter) viability, CellTiter-Fluor protease fluorescence, 24 h; Potency, µM (series often up to 56.7 µM), hits mostly cytotoxic; 400,000 compounds, 0.49% hits; AID 651635, 2014; further: nearly all actives have a fitted effect of over 40% in size
TGFb CAGA inh: qHTS for Inhibitors of TGF-b: Confirmation of Cherry Picks. shares compounds with TGFb SMAD3 inh. HepG2 CAGA-GFP TGF-b reporter, GFP fluorescence, 18 h; cells stimulated with TGF-beta, 500 pg/mL. Potency, µM (highest dose often 46.1 µM), actives largely listed as inhibitors. 1,600 compounds, 63% hits. AID 720534, 2013; further: nearly all actives have a fitted effect of over 65% in size
HepG2 tox-2: qHTS for Inhibitors of TGF-b: Cytotox Counterscreen for Cherry Picks; shares compounds with TGFb SMAD3 inh; HepG2 CAGA-GFP viability, ATP luminescence, 18 h; cells stimulated with TGF-beta, 500 pg/mL; Potency, µM (series often up to 46.1 µM), usual class: inhibitors; 1,600 compounds, 27% hits; further: nearly all actives have a fitted effect of over 70% in size
TGFb CCL64 inh: qHTS for Inhibitors of TGF-b: CCL64 Cells Orthogonal Assay for Cherry Picks | Potency, µM (top dose mostly 46.1 µM), hits mostly inhibitors | 1,600 compounds, 41% hits | AID 720536, 2013 | CCL64 CAGA-GFP reporter, TGF-b stimulated, GFP fluorescence, 18 h | shares compounds with TGFb SMAD3 inh; further: nearly all actives have a fitted effect of over 65% in size
COP TGFb inh: qHTS for Inhibitors of TGF-b: Hit Validation in HepG2 Cells using COP promoter. shares compounds with TGFb SMAD3 inh. HepG2 COP-GFP TGF-b reporter, GFP fluorescence, 18 h; cells stimulated by added recombinant TGF-beta. Potency, µM (series often up to 46.1 µM), actives largely listed as inhibitors. 1,600 compounds, 3% hits. AID 720537, 2013; further: nearly all actives have a fitted effect of over 70% in size
Hits are given with their value; - = inactive; ? = inconclusive; . = no result given; [ ] = dose if it differs, or a comment. The call rests on the fitted dose curve; in most records, active means well fitted curve in the direction sought with a large enough effect; inconclusive means small, poorly fitted or top-dose-only effect, or another doubt; inactive means no such curve, though single readings can be large; an effect the other way counts as inactive or inconclusive.

SMILES	ATXN2 expr inh	HTT ATP protect	TGFb SMAD3 inh	HepG2 tox-1	HttQ103 aggreg	ATXN viability	TGFb CAGA inh	HepG2 tox-2	TGFb CCL64 inh	COP TGFb inh
CCC(C)Oc1cc(-c2ccnc(Nc3cccc(Cl)c3)n2)ccn1 (stereo unspecified)	?	-[10 µM]	7.08µM	-	-[9.22 µM]	-	5.8µM	?	6.51µM	-
CC1(C)CC(=O)C=C(NC2=CC3OC(c4ccccc4)OCC3OC2=O)C1 (stereo unspecified)	-	.	8.91µM	-	?	?	23.1µM	16.4µM	6.51µM	-
O=S(=O)(Nc1ccc(-c2ccc3nncn3n2)cc1)c1cc(F)ccc1F	-	.	-	-	.	-	.	.	.	.
CCSCCc1nnc(NC(=O)Nc2cccc(C(F)(F)F)c2)s1	?	-[1.9 µM]	4.5µM	-	11µM	-	5.2µM	?	7.3µM	-
CC#CCn1c(N2CCC[C@@H](N)C2)nc2c1c(=O)n(Cc1nc(C)c3ccccc3n1)c(=O)n2C	-	.	.	.	.	.	.	.	.	.
CCCN1CCN(CCCNC(=O)c2ccc3c(c2)sc2nc(-c4ccc(OCC)cc4)cn23)CC1	.	.	-	-	.	.	.	.	.	.
O=C1NC(c2cccc3ccccc23)Nc2ccccc21 (stereo unspecified)	-	.	3.5µM	-	.	?	2.6µM	?	6.5µM	-
COc1ccc(-c2cn[nH]c2-c2ccc(OCc3ccc([N+](=O)[O-])cc3)cc2O)cc1OC	.	-[10 µM]	8.9µM	-	-[9.22 µM]	-	21µM	?	?	-
Cc1nc(NCc2ccco2)c2c(C)c(C)sc2n1	11µM	-	7.9µM	-	?	?	8.2µM	5.2µM	-	-
O=C(c1ccc2c3c(cccc13)CC2)C1CCCN(Cc2ccncc2)C1 (stereo unspecified)	.	-[10 µM]	7.9µM	-	-[9.22 µM]	-	-	?	?	-
O=C(C=Cc1ccccc1)c1c[nH]c2ccccc2c1=O	?	.	?	-	.	?	.	.	.	.
CC1(C)OC(=O)C2(Cc3cc([N+](=O)[O-])ccc3N3CCCCC32)C(=O)O1 (stereo unspecified)	.	.	-	-	.	.	.	.	.	.
O=C(Nc1cccc(Cl)c1)c1ccc(F)c(S(=O)(=O)NCc2cccs2)c1	?	-[10 µM]	10µM	-	?	-	?	?	?	-
Cc1ccc(C(NC(=O)C2CCN(CCOc3ccc(Cl)cc3)CC2)c2ccccn2)cc1 (stereo unspecified)	-	.	?	-	.	?	.	.	.	.
COc1ccc(NS(=O)(=O)c2cccc(NC(=O)CCC(=O)c3ccc(Cl)cc3)c2)cc1	-	-[10 µM]	10µM	-	-	?	16.4µM	?	?	-
S=C(Nc1ccc(Br)cc1)NC1CCCCC1	-	.	10µM	-	-	-	?	?	?	-
CN[C@@H]1[C@@H](O)[C@@H](O[C@@H]2[C@@H](O)[C@H](OC3OC(CN)=CCC3N)[C@@H](N)C[C@H]2N)OC[C@]1(C)O (stereo partly specified)	.	.	.	.	.	-	.	.	.	.
CCc1ccc(NC(=O)COc2ccc(/C=C(/C#N)c3nc4ccccc4[nH]3)cc2OC)cc1	4.5µM	-[10 µM]	2.2µM	-	-	.	?	?	-	-
